Assay results: PubChem BioAssay (Tox21)
Where “and” joins values, the source holds several entries; their conditions need not be identical. Equal entries are not always repeated. Inconclusive results are not listed. Calls of active or inactive are those of the source. Unless noted, the call rests on the fitted dose curve; in most records, active means well fitted curve in the direction sought with a large enough effect in the repeat runs; inconclusive means weak or mixed curves; inactive means no such curve, though single readings can be large; an effect the other way counts as inactive or inconclusive.

Assays:
[1] = Human pregnane X receptor (PXR) small molecule agonists, qHTS cell viability counter screen (AID 1346977); conditions: PXR-Luc HepG2 viability, CellTiter-Fluor, 24 h; series mostly up to 92.4 µM; further: nearly all actives have a fitted effect of over 50% in size; further: potency means the concentration at half of the fitted maximal effect
Procedure, shortened: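 Measures live-cell protease fluorescence (CellTiter-Fluor) in PXR-Luc HepG2 cells treated 24hr with compounds at 37C. Cells had 5hr to attach before pin transfer of DMSO solutions.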

[2] = Caspase-3/7 induction in HepG2 cells by small molecules, qHTS assay (AID 1346978); conditions: HepG2 caspase-3/7 activation, Caspase-Glo luminescence, 17 h; series mostly up to 92.4 µM; further: nearly all actives have a fitted effect of over 15% in size; further: potency means the concentration at half of the fitted maximal effect
Procedure, shortened: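 Caspase-3/7 induction was measured by Caspase-Glo 3/7 luminescence (30 min, room temperature) after a 17 hr compound exposure of wild-type HepG2 cells seeded at 2,000 per well and pre-incubated 5 hr.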

[3] = Caspase-3/7 induction in CHO-K1 cells by small molecules, qHTS cell viability counter screen (AID 1346979); conditions: CellTiter-Fluor fluorescence, 17 h; series mostly up to 92.4 µM; further: nearly all actives have a fitted effect of over 35% in size; further: potency means the concentration at half of the fitted maximal effect
Procedure, shortened: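 In the same wells as the caspase read, viability of compound-treated wild-type CHO-K1 cells was assessed using CellTiter-Fluor, added after 16hr at 37C and measured by fluorescence following 1hr further incubation.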

[4] = Caspase-3/7 induction in CHO-K1 cells by small molecules, qHTS assay (AID 1346980); conditions: CHO-K1 caspase-3/7 induction, Caspase-Glo luminescence, 17 h; series mostly up to 92.4 µM; further: nearly all actives have a fitted effect of over 15% in size
Procedure, shortened: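 Luminescent Caspase-Glo 3/7 read (30min, room temperature) quantified apoptosis induction. Cells were wild-type CHO-K1, treated with compound for 17hr at 37 C and 5% CO2.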

[5] = Caspase-3/7 induction in HepG2 cells by small molecules, qHTS cell viability counter screen (AID 1346981); conditions: CellTiter-Fluor fluorescence, 17 h; series mostly up to 92.4 µM; further: nearly all actives have a fitted effect of over 30% in size; further: potency means the concentration at half of the fitted maximal effect
Procedure, shortened: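 HepG2, WT, 2,000 cells/well; 5 hr pre-incubation 37 C/5% CO2; compound pin-transferred from DMSO; 16 hr exposure; CellTiter-Fluor, 1 hr; fluorescence read.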

[6] = target: Nuclear receptor subfamily 1 group I member 2 (Homo sapiens) (UniProt O75469); assay: Human pregnane X receptor (PXR) small molecule agonists, qHTS assay (AID 1346982); conditions: PXR-Luc HepG2, CYP3A4 luciferase reporter, 24 h; series mostly up to 92.4 µM; further: nearly all actives have a fitted effect of over 35% in size; further: potency means the concentration at half of the fitted maximal effect
Procedure, shortened: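 Luciferase signal from ONE-Glo (30 min, room temperature) measured activation of hPXR-driven CYP3A4 reporter expression in PXR-Luc HepG2 cells treated with compounds for 24 hr at 37 C.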

[7] = target: Acetylcholinesterase (Homo sapiens) (UniProt P22303); assay: Acetylcholinesterase (AChE) small molecule antagonists: colormetric cell-based qHTS assay (AID 1347395; calls by dose curve; further: nearly all actives have a fitted effect of over 30% in size); conditions: SH-SY5Y cells AChE activity, colorimetric (Ellman); series mostly up to 115 µM
Procedure, shortened: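 Endogenous AChE of human neuroblastoma SH-SY5Y cells was measured with an Ellman-type DTNB/acetylthiocholine mix. Compound pretreatment lasted 30 min at 37 C; substrate reaction ran 90 min at 37 C.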

[8] = target: Acetylcholinesterase (Homo sapiens) (UniProt P22303); assay: Acetylcholinesterase (AChE) small molecule antagonists: enzyme-based qHTS assay (AID 1347397; calls by dose curve; further: nearly all actives have a fitted effect of over 55% in size); conditions: Potency: AChE enzyme activity inhibition; series mostly up to 115 µM
Procedure, shortened: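 rhAChE 50 mU/mL (dispensed) + cpd or DMSO, 30 min RT; add DTNB/acetylthiocholine cocktail, 10 min RT; colorimetric thiocholine readout. qHTS, 1536-well format.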

[9] = target: Acetylcholinesterase (Homo sapiens) (UniProt P22303); assay: Acetylcholinesterase (AChE) small molecule antagonists: fluorescence cell-based qHTS assay (AID 1347398; calls by dose curve; further: nearly all actives have a fitted effect of over 50% in size); conditions: SH-SY5Y cells; Potency: AChE activity; series mostly up to 115 µM
Procedure, shortened: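 Read-out is Thiolite Green fluorescence at Ex/Em = 490/520 nm, formed by reaction with thiocholine released when cellular AChE in SH-SY5Y cells hydrolyzes acetylthiocholine. Compounds were preincubated 30 min at 37 C before substrate.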

[10] = target: Acetylcholinesterase (Homo sapiens) (UniProt P22303); assay: Acetylcholinesterase (AChE) small molecule antagonists: enzyme-based qHTS assay with human liver microsomes (AID 1347399; calls by dose curve; further: nearly all actives have a fitted effect of over 60% in size); conditions: Potency: qHTS inhibition; series mostly up to 115 µM
Procedure, shortened: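 Recombinant human AChE (50 mU/mL in the enzyme mix) and human liver microsomes (0.25 mg/mL final) were preincubated with compound and NADPH (0.25 mg/mL final) for 30 min at 37 C. Acetylthiocholine/DTNB was then added; thiocholine was read colorimetrically after 10 min at room temperature.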

[11] = target: Cytochrome P450 2D6 (Homo sapiens) (UniProt P10635); assay: Cytochrome P450 Family 2 Subfamily D Member 6 (CYP2D6) small molecule antagonists: luciferase reporter qHTS assay (AID 1671196); conditions: P450-Glo CYP2D6 enzyme assay, luciferin luminescence, 1 h; series mostly up to 115 µM; further: nearly all actives have a fitted effect of over 50% in size; further: potency means the concentration at half of the fitted maximal effect
Procedure, shortened: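 Read-out is luminescence from luciferin formed by CYP2D6 turnover of a proluciferin substrate, recorded as relative luminescence units. Reactions ran 1 h at room temperature after NADPH regeneration solution was added.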

[12] = target: Cytochrome P450 2C9 (Homo sapiens) (UniProt P11712); assay: Cytochrome P450 Family 2 Subfamily C Member 9 (CYP2C9) small molecule antagonists: luciferase reporter qHTS assay (AID 1671198); conditions: P450-Glo CYP2C9 enzyme assay, luciferin luminescence; series mostly up to 115 µM; further: nearly all actives have a fitted effect of over 50% in size; further: potency means the concentration at half of the fitted maximal effect
Procedure, shortened: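 Enzyme-substrate mix preincubated with compound 10 min at room temperature; reaction started with NADPH regeneration solution, 1 h 37C. Luminescent luciferin product read after 20 min detection reagent.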

[13] = target: Cytochrome P450 1A2 (Homo sapiens) (UniProt P05177); assay: Cytochrome P450 Family 1 Subfamily A Member 2 (CYP1A2) small molecule antagonists: luciferase reporter qHTS assay (AID 1671199); conditions: P450-Glo CYP1A2 enzyme, luciferin luminescence, 1 h; series mostly up to 115 µM; further: nearly all actives have a fitted effect of over 50% in size; further: potency means the concentration at half of the fitted maximal effect
Procedure, shortened: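 P450-Glo CYP1A2, 1536-well qHTS: enzyme/proluciferin substrate + cpd (DMSO), 10 min RT; NADPH regen, 1 h RT; detection reagent, 20 min; luminescence, RLU.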

[14] = target: Voltage-gated inwardly rectifying potassium channel KCNH2 (Homo sapiens) (UniProt Q12809); assay: Human Ether-a-go-go-Related Gene (hERG) channel small molecule antagonists: fluorescence cell-based qHTS assay (AID 1671200); conditions: hERG-U2OS cells, FluxOR thallium flux fluorescence; series mostly up to 76.8 µM; further: nearly all actives have a fitted effect of over 50% in size; further: potency means the concentration at half of the fitted maximal effect
Procedure, shortened: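 Quantitative HTS in hERG-U2OS cells: thallium entry through the channel reports activity, read as continuous 480/540 nm fluorescence over 2 min after stimulus addition.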

[15] = target: Cytochrome P450 3A4 (Homo sapiens) (UniProt P08684); assay: Cytochrome P450 Family 3 Subfamily A Member 4 (CYP3A4) small molecule antagonists: luciferase reporter qHTS assay (AID 1671201); conditions: P450-Glo CYP3A4 enzyme, luciferin luminescence, 1 h; series mostly up to 115 µM; further: nearly all actives have a fitted effect of over 50% in size; further: potency means the concentration at half of the fitted maximal effect
Procedure, shortened: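 Inhibition of CYP3A4 is measured as loss of light: the enzyme converts a proluciferin substrate to luciferin, detected luminescently. Reaction ran 1 h at room temperature with NADPH regeneration after a 10 min compound preincubation.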

[16] = target: Cytochrome P450 2C19 (Homo sapiens) (UniProt P33261); assay: Cytochrome P450 Family 2 Subfamily C Member 19 (CYP2C19) small molecule antagonists: luciferase reporter qHTS assay (AID 1671197); conditions: P450-Glo CYP2C19 enzyme, luciferin luminescence, 1 h; series mostly up to 115 µM; further: nearly all actives have a fitted effect of over 65% in size; further: potency means the concentration at half of the fitted maximal effect
Procedure, shortened: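 First, compounds are pinned into enzyme-substrate mix and held 10 min at room temperature. Second, NADPH regeneration solution is added and plates incubate 1 h at 37C. Third, detection reagent is added and luminescence read after 20 min.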

[17] = target: Nuclear receptor subfamily 1 group I member 2 (Rattus norvegicus) (UniProt Q9R1A7); assay: Rat pregnane X receptor (rPXR) activation by small molecules, qHTS assay (AID 1346983); conditions: rPXR luciferase reporter cells, One-Glo luminescence, 24 h; max activation: stronger effect = higher value; further: nearly all actives have a fitted effect of over 20% in size
Procedure, shortened: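 Luminescent readout (One-Glo luciferase, 30 min room temperature) followed 24 hr compound treatment at 37 C of rPXR cells plated 2,000 per well and preincubated 5hr; qHTS format with compounds delivered in DMSO.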
On the % scale 0 is the no-effect control and ±100 the full control effect.

Chain of Cytochrome P450 2C9 (Homo sapiens) (P11712 whole entry, looked up): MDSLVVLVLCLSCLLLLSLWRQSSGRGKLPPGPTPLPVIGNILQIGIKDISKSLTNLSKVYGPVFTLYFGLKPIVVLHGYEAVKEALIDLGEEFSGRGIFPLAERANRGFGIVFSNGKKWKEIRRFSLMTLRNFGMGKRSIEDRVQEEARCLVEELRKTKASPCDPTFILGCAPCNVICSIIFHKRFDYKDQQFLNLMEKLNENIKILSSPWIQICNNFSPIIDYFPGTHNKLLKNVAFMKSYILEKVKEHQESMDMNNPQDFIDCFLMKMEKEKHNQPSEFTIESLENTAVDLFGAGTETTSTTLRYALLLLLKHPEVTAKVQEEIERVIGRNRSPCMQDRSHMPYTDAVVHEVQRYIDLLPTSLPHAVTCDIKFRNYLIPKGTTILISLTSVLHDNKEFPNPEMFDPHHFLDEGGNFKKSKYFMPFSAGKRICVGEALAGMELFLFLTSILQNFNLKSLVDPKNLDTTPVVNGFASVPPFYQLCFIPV
Chain of Cytochrome P450 1A2 (Homo sapiens) (P05177 whole entry, looked up): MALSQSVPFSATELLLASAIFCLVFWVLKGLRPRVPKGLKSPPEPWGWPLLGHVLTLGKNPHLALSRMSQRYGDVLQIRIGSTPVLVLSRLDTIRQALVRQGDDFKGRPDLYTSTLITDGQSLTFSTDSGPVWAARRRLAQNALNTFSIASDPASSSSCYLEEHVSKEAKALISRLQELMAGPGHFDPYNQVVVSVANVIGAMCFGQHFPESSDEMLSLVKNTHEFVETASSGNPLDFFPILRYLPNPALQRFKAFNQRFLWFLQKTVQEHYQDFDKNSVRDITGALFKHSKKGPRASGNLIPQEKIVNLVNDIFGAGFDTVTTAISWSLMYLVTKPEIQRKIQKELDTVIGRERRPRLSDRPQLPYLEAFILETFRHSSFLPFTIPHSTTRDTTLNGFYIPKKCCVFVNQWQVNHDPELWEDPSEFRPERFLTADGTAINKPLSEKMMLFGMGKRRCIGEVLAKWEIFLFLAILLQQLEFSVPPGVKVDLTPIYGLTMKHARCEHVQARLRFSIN
Chain of Cytochrome P450 2D6 (Homo sapiens) (P10635 whole entry, looked up): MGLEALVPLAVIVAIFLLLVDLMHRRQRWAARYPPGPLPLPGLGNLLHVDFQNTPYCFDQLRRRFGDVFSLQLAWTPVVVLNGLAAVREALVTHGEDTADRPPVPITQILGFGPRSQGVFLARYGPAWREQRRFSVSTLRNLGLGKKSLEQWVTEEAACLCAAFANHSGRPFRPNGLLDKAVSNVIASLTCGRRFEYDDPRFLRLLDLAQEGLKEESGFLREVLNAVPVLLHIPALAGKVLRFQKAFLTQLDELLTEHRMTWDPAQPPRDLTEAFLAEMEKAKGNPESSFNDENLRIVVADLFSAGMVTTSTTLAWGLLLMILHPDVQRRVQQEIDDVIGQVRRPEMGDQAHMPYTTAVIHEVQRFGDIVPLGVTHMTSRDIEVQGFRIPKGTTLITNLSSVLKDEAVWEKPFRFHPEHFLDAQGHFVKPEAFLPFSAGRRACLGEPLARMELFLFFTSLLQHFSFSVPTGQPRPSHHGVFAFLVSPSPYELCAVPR
Chain of Acetylcholinesterase (Homo sapiens) (P22303 whole entry, looked up): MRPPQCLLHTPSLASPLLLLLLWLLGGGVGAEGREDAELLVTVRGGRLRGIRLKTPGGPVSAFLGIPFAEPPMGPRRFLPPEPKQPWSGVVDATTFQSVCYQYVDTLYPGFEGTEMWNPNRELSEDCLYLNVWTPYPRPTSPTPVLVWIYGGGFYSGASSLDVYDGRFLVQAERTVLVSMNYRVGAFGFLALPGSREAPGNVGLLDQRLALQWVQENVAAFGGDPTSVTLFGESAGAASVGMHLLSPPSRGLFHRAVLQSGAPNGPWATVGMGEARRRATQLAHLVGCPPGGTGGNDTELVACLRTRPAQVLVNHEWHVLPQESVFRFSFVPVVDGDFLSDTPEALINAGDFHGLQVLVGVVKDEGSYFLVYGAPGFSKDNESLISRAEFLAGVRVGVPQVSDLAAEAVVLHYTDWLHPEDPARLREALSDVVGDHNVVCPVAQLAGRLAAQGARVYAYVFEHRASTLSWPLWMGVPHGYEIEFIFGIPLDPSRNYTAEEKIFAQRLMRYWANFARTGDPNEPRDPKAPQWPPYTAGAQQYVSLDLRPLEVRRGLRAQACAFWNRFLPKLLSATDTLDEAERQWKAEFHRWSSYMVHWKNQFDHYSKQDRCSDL
Chain of Nuclear receptor subfamily 1 group I member 2 (Homo sapiens) (O75469 whole entry, looked up): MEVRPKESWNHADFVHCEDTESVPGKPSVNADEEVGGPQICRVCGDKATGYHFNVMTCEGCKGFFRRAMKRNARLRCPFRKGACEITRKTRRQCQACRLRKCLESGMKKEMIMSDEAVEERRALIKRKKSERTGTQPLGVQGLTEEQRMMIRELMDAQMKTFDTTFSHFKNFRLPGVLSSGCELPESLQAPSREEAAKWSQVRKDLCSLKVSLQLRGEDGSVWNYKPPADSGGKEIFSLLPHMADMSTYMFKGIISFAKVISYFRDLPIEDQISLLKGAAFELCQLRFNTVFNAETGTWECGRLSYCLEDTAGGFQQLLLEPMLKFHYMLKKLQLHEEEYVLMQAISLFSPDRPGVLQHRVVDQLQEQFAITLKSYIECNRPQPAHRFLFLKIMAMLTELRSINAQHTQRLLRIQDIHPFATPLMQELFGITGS
Chain of Cytochrome P450 2C19 (Homo sapiens) (P33261 whole entry, looked up): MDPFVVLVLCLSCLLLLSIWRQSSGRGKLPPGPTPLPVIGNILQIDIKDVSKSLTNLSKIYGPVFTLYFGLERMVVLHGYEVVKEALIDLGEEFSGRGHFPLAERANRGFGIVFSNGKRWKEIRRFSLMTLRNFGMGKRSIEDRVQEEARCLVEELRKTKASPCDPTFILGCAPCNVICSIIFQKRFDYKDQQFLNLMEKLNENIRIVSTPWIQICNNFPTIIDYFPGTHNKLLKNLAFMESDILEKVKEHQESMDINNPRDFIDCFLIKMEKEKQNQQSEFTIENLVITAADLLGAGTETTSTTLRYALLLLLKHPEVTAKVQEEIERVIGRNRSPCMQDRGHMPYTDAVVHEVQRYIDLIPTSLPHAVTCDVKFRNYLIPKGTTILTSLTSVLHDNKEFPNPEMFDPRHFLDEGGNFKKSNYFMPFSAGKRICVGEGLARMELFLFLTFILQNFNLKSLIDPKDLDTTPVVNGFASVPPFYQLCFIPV
Chain of Voltage-gated inwardly rectifying potassium channel KCNH2 (Homo sapiens) (Q12809 whole entry, looked up): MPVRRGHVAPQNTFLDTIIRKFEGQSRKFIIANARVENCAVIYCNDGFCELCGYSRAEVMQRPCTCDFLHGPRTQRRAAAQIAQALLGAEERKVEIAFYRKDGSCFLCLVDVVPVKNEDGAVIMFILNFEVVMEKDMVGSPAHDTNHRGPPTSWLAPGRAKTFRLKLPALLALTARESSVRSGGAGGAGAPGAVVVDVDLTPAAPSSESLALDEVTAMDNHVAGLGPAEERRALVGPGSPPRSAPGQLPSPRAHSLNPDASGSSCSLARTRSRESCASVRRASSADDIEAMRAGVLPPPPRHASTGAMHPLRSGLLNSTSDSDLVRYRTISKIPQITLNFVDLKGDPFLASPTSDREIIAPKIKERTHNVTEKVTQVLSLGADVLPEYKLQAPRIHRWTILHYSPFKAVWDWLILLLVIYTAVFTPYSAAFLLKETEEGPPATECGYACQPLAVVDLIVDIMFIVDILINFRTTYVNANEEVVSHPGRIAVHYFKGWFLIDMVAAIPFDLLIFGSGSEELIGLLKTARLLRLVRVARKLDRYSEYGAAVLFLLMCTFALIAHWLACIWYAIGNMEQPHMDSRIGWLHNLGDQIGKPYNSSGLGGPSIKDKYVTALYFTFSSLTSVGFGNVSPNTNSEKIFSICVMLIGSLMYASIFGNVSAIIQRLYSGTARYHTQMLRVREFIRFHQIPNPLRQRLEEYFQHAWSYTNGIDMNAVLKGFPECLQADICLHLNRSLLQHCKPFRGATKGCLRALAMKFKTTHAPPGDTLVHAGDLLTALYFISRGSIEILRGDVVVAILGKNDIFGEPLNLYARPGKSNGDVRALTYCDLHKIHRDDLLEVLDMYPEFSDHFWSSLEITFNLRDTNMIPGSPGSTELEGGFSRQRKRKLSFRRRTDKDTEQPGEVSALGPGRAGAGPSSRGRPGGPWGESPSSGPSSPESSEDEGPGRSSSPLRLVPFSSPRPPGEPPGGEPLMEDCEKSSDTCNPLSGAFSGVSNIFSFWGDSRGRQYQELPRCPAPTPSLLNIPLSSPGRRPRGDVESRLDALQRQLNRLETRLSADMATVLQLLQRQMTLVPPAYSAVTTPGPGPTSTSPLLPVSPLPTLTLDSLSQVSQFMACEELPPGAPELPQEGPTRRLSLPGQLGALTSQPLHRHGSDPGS
Chain of Cytochrome P450 3A4 (Homo sapiens) (P08684 whole entry, looked up): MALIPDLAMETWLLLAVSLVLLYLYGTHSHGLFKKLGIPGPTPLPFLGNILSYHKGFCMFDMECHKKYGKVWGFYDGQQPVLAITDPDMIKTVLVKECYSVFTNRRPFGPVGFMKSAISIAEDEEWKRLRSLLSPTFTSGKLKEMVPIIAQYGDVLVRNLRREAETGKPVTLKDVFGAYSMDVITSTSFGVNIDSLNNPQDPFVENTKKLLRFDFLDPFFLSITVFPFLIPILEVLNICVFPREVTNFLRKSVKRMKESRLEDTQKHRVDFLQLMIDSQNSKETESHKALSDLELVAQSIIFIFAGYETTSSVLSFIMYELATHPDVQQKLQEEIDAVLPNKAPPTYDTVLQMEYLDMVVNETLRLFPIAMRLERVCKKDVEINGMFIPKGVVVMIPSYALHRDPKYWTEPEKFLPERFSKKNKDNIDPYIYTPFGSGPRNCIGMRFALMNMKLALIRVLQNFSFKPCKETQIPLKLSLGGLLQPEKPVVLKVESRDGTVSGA

CN1[C@@H]2CC[C@H]1CC(O)C2 (some centres not stated)
inactive: Potency [1] | Potency [2] | Potency [3] | Potency [4] | Potency [5] | Potency [6] | Potency [7] | Potency [8] | Potency [9] | Potency [10] | Potency [11] | Potency [12] | Potency [13] | Potency [14] | Potency [15]

CC[N+]1(CC)CCC(OC(=O)C(O)(c2ccccc2)c2ccccc2)C1 (configuration not stated)
inactive: Potency [1] | Potency [2] | Potency [3] | Potency [4] | Potency [5] | Potency [6] | Potency [7] | Potency [8] | Potency [9] | Potency [10] | Potency [16] | Potency [12] | Potency [14] | Potency [15]
active: Potency [11] 8.71 µM

CC(C)Br
inactive: Potency [1] | Potency [2] | Potency [3] | Potency [4] | Potency [5] | Potency [6] | Potency [7] | Potency [8] | Potency [9] | Potency [10] | Potency [11] | Potency [14]
active: Potency [16] 35.7 µM | Potency [12] 40 µM

Cc1cc2c3c(c1)C(c1ccccc1)=N[C@@H](NC(=O)c1ccncc1)C(=O)N3CC2
active: Potency [6] 13.7 µM | Potency [11] 39.9 µM | Potency [16] 25.2 µM | Potency [12] 31.7 µM | Potency [15] 1.12 µM
inactive: Potency [1] | Potency [2] | Potency [3] | Potency [4] | Potency [5] | Potency [7] | Potency [8] | Potency [9] | Potency [10]

O=[N+]([O-])c1ccc(CCl)cc1
inactive: Potency [1] | Potency [2] | Potency [3] | Potency [4] | Potency [5] | Potency [6] | Potency [7] | Potency [8] | Potency [9] | Potency [10] | Potency [11] | Potency [16] | Potency [12] | Potency [14] | Potency [15]

ClSC(Cl)(Cl)Cl
active: Potency [11] 10.1 µM | Potency [12] 31.8 µM
inactive: Potency [1] | Potency [2] | Potency [3] | Potency [4] | Potency [5] | Potency [6] | Potency [7] | Potency [8] | Potency [9] | Potency [10] | Potency [16] | Potency [14] | Potency [15]

O=c1[nH]c2cc(Cl)ccc2n1C1CCNCC1
active: Potency [11] 15.5 µM
inactive: Potency [1] | Potency [2] | Potency [3] | Potency [4] | Potency [5] | Potency [6] | Potency [7] | Potency [8] | Potency [9] | Potency [10] | Potency [16] | Potency [15]

CCC(C)Br (configuration not stated)
inactive: Potency [1] | Potency [2] | Potency [3] | Potency [4] | Potency [5] | Potency [6] | Potency [7] | Potency [8] | Potency [9] | Potency [10] | Potency [16] | Potency [12] | Potency [13] | Potency [14]

BrCCCBr
inactive: Potency [1] | Potency [2] | Potency [3] | Potency [4] | Potency [5] | Potency [6] | Potency [7] | Potency [8] | Potency [9] | Potency [10] | Potency [11] | Potency [16] | Potency [12] | Potency [14] | Potency [15]

CC(C)c1c(CN(C)C(C)Cc2ccccc2)n(C)n(-c2ccccc2)c1=O (configuration not stated)
inactive: max activation [17] 8.57%

C[C@]12C/C(=C/O)C(=O)C[C@@H]1CC[C@@H]1[C@@H]2CC[C@@]2(C)[C@H]1CC[C@]2(C)O
inactive: max activation [17] 1.42%

O=C(O)[C@H](O)[C@@H](O)C(=O)O
inactive: Potency [1] | Potency [2] | Potency [3] | Potency [4] | Potency [5] | Potency [7] | Potency [8] | Potency [9] | Potency [14]

Nc1ccccc1-c1ccccc1
active: Potency [11] 28.1 µM | Potency [16] 35.4 µM | Potency [12] 31.5 µM | Potency [13] 35.4 µM
inactive: Potency [1] | Potency [2] | Potency [3] | Potency [4] | Potency [5] | Potency [7] | Potency [8] | Potency [9] | Potency [10] | Potency [14]

O=[N+]([O-])c1cc(C(F)(F)F)c(Cl)c([N+](=O)[O-])c1Nc1ncc(C(F)(F)F)cc1Cl
inactive: Potency [2] | Potency [7] | Potency [8] | Potency [9] | Potency [10]
active: Potency [1] 17.2 µM | Potency [3] 5.45 µM | Potency [5] 54.5 µM | Potency [6] 8.63 µM | Potency [16] 12.6 µM | Potency [12] 0.564 µM | Potency [13] 35.6 µM | Potency [15] 20 µM

O=C1C2(Cl)C3(Cl)C4(Cl)C(Cl)(Cl)C5(Cl)C3(Cl)C1(Cl)C5(Cl)C24Cl (configuration not stated)
inactive: Potency [7] | Potency [8] | Potency [9] | Potency [10] | Potency [11] | Potency [13]
active: Potency [1] 42.6 µM | Potency [2] 30.1 µM and 65.7 µM | Potency [3] 37.9 µM and 46.5 µM | Potency [5] 60.1 µM | Potency [6] 10.7 µM and 10.4 µM | Potency [16] 622 nM and 961 nM | Potency [12] 5.55 µM and 6.06 µM | Potency [14] 12.1 µM and 14.8 µM | Potency [15] 2.78 µM and 3.41 µM

O.O.O.O=C([O-])[C@H]([O-])[C@@H]([O-])C(=O)[O-].O=C([O-])[C@H]([O-])[C@@H]([O-])C(=O)[O-].[K+].[K+].[Sb+3].[Sb+3]
inactive: Potency [1] | Potency [2] | Potency [4] | Potency [5] | Potency [7] | Potency [8] | Potency [9] | Potency [14]
active: Potency [3] 17.3 µM
